Compound activity as filed in PubChem BioAssay.
A selection: hits, their analogues and other compounds. The true share with any hit is near 7.3%.
AmpC no deterg = qHTS Inhibitors of AmpC Beta-Lactamase (assay without detergent). P00811. AmpC nitrocefin hydrolysis, absorbance 480 nm, 0.0001% Triton. Potency, µM (doses to about 57.1 µM), inactives show top-dose activity change, negative = inhibition, usual class: inhibitors. actives 0.52% (n = 330,000). AID 485341, 2010;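 further: potency means the concentration at half of the fitted maximal effect; plate controls were no compound for no effect and no enzyme for full effect; nearly all actives have a fitted effect of over 20% in size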
Target sequence (P00811 whole entry, looked up): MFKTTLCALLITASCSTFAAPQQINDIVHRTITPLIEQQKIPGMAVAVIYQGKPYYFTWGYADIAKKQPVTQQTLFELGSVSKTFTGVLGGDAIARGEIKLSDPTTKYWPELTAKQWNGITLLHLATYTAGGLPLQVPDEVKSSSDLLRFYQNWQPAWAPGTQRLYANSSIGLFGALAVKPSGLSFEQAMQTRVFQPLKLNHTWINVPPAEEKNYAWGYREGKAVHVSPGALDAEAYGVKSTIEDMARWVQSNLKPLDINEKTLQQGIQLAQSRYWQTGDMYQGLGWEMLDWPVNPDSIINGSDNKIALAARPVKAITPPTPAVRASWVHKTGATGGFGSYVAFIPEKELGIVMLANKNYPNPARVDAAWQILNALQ
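AmpC (5.3 nM in the dispensed reagent) in 20 mM phosphate pH 7.0 with 0.01% (detergent screen) or 0.0001% Triton X-100 was preincubated with compounds for 15 min at room temperature. Nitrocefin was then added from an 800 uM solution, and hydrolysis was followed at 480 nm.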
HCMV antiviral = qHTS Assay for inhibitors of the human cytomegalovirus (HCMV) | HFF cells, HCMV-luciferase reporter, 72 h; hits give low values | activity change, negative = inhibition, % at 57.5 µM | actives 4.5% (n = 410,000); in the data active means activity change below about -60%; inconclusive means no clear call, values can overlap the other calls; inactive means above about -39%
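After 16 h attachment at 37C, HFF cells received test compound and HCMV-luciferase (1 PFU/cell); reporter luminescence read 72 h later, data normalized against buffer-only and known inhibitor Salinomycin.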
AmpC detergent = qHTS Inhibitors of AmpC Beta-Lactamase (assay with detergent). AmpC hydrolysis of nitrocefin, absorbance 480 nm, 0.01% Triton. Potency, µM (highest dose often 114 µM), without a hit: at the top dose activity change, negative = inhibition, actives largely listed as inhibitors. actives 0.041% (n = 370,000). P00811;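 further: potency means the concentration at half of the fitted maximal effect; 0% = no-compound wells and -100% = no-enzyme wells; nearly all actives have a fitted effect of over 25% in size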
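AmpC (5.3 nM in the dispensed reagent) in 20 mM phosphate pH 7.0 with 0.01% (detergent screen) or 0.0001% Triton X-100 was preincubated with compounds for 15 min at room temperature. Nitrocefin was then added from an 800 uM solution, and hydrolysis was followed at 480 nm.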
HCV inhibitor = qHTS Assay for Inhibitors of Hepatitis C Virus (HCV). Huh7.5.1 HCVcc-Cre infection, luciferase reporter, 44 h. Potency, µM (highest dose often 41.8 µM), inactives show at the top dose activity change, negative = inhibition, hits mostly inhibitors. actives 3.4% (n = 340,000). AID 651820, 2012; further: potency means the concentration at half of the fitted maximal effect
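Whole-lifecycle infectious HCVcc-Cre system; cells 1,000/well, compound then virus (~0.5 moi) added 4 h after plating, 44 h culture. Luciferase read 15 sec following 15 min substrate incubation, room temp.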
FMDV antiviral = High Throughput Screening for Foot and Mouth Disease Virus Antivirals. FMDV antiviral cell-based qHTS. Potency, µM (titrated, usually from 57.9 µM), for the others: top-dose activity change, negative = inhibition, actives largely listed as inhibitors. actives 1.2% (n = 410,000); calls by dose curve; tested in HEK293T cells; further: read-out not given here; potency means the concentration at half of the fitted maximal effect; nearly all actives have a fitted effect of over 45% in size
The depositor's hits bear a star; ? = inconclusive; nt = not tested or not shown; [ ] = remark or other dose. Unless noted, the call rests on the fitted dose curve; in most records, active means well fitted curve in the direction sought with a large enough effect; inconclusive means small, poorly fitted or top-dose-only effect, or another doubt; inactive means no such curve, though single readings can be large; an effect the other way counts as inactive or inconclusive. Unless noted, on the % scale 0 is the no-effect control and ±100 the full control effect.

SMILES	AmpC no deterg	HCMV antiviral	AmpC detergent	HCV inhibitor	FMDV antiviral
Brc1ccc(-c2c[n+]3c(n2-c2ccccc2)SCC3)cc1	-14%	-73*	2%	-15%	?
CN(C)c1ccc(C(=O)Nc2ccc(O)c3c(=O)cc(-c4ccccc4Cl)oc23)cc1	-48%	-16	3%	32µM*	-11%
COc1ccc(OC)c(S(=O)(=O)N2CCN(C(=O)NC3CCCCC3)CC2)c1	1%	16	-3%	1%	-10%
CC(C)C(=O)Nc1cccc(S(=O)(=O)NC2=NCCC2)c1	nt	-2	nt	nt	-2%
Cc1ccc(NC(=O)Nc2nnc(CSCCOc3ccc(Cl)cc3)s2)cc1	-37%	-35	?	10%	0%
COc1ccccc1-n1cnc2c(c1=O)c1nc3ccccc3nc1n2CCc1ccccc1	-7%	?	-13%	4%	-28%
O=C(Nc1ccccc1-c1nc2ccccc2s1)c1ccco1	36%	17	-21%	4µM*	-30%
COc1ccc(NC(=O)c2c(NCc3sccc3C)sc3c2CCCCC3)c(OC)c1	nt	-7	2%	nt	44%
COc1ccccc1C(=O)NCCn1cc(SCC(=O)Nc2cc(C)on2)c2ccccc21	-12%	-39	-2%	32µM*	-21%
COc1cccc(NC(=O)CN(C)C(=O)c2ccc(NC3CC3)c([N+](=O)[O-])c2)c1	-22%	-18	-14%	-6%	-16%
COc1ccc(CCc2nnc(CCC(=O)N(C)Cc3ccnc4ccccc34)o2)cc1	55%	-64*	2%	?	?
Oc1cc(Nc2ccncc2)cc2cccnc12	-8%	-25	-15%	nt	-18%
Cc1ccc(CSc2ncnc3ccccc23)cc1	-7%[2.29 µM]	-31	-14%	-16%	1%
Cc1cc(NC(=O)c2ccccc2F)ccc1-c1nc2ccccc2s1	nt	96	-6%	nt	24%
COc1ccc(C(CNC(=O)Cc2ccc(Cl)cc2)N2CCOCC2)cc1 (centres undefined)	nt	-2	-2%	nt	-7%
CC(=O)N1CCc2cc(S(=O)(=O)CCC(=O)NCCc3ccc(Cl)cc3)ccc21	13%	-14	2%	-20%	?
Cc1cc(C)n(CC(=O)NCc2ccccc2)c(=O)c1C#N	-10%	4	-13%	9%	-7%
CCc1sc(NC(C)=O)nc1-c1ccccc1	19%	23	4%	3%	0%
Cc1ccc(C(C)C)c(OCC(=O)Nc2ccc3c(c2)nc(CCN2CCCCC2)n3C)c1	172%	-81*	?	10µM*	-20%
Cc1ccc(SCCC(=O)NCc2ccncc2)cc1	-8%	-26	-5%	7%	-9%
O=C1C2C3C=CC(CC3)C2C(=O)N1c1cccc(C(F)(F)F)c1 (centres undefined)	-14%	9	-2%	2%	-18%
O=C(Nc1ccc(Oc2cccnc2)cc1)C1CCN(Cc2cc(Cl)ccc2O)CC1	-13%	-83*	2%	?	7.9µM*
O=C1CN(C(=O)COc2ccc(Cl)c(Cl)c2)c2ccccc2N1	-13%	-66*	-12%	-2%	-12%
CC(=O)C1N=NCC1c1ccccc1 (centres undefined)	nt	-34	nt	10%	4%
O=S(=O)(CC(CN1CCCCC1)N1CCCCC1)c1ccc2ccccc2c1 (centres undefined)	0%	-73*	-7%	25%	?
SMILES	AmpC no deterg	HCMV antiviral	AmpC detergent	HCV inhibitor	FMDV antiviral
Cc1cc(C)cc(Oc2ccc(N)cc2)c1	2%	32	1%	2µM*	8%
COc1cc(N(Cc2ccccc2)Cc2ccccc2)c2ncn(C(C)C)c2c1	8%	-87*	14%	11µM*	-20%
Cc1nn(C)c(C)c1CCC(=O)NC1CC(C)(C)Cc2c1cnn2-c1ccccc1 (centres undefined)	-1%	-69*	5%	-4%	-7%
Cc1n[nH]c(C)c1N1C(=O)c2cccc3cc(Br)cc(c23)C1=O	-2%	39	-6%	4.5µM*	-16%
CC(C)=CCC/C(C)=C/CNC(=O)C[C@H]1C[C@H](C(=O)N(C(C)C)C(C)C)[C@@]2(C)c3[nH]c4cc(CCC(=O)N(C)C)ccc4c3CCN2C1=O	270%	-15	nt	10µM*	?
CCN(Cc1ccc(OC)c(COC)c1)CC1CCCN(CCc2cccc(OC)c2)C1 (centres undefined)	97%	-75*	0%	7.9µM*	-30%
COc1cc(OC)cc(C(=O)O/N=C(\N)c2ccccn2)c1	1%	-61*	-1%	?	-1%
Cn1cccc1/C=C1\SC(=Nc2cccc(O)c2)NC1=O	-50%	25	-4%	-3%	0%
CNC(=O)Cn1c(=O)c2cccn2c2ccc(F)cc21	nt	64	17%	nt	0%
COc1ccccc1CC(=O)Nc1nc(-c2ccc(F)c(F)c2)cs1	-51%	-20	-9%	10µM*	-28%
Cc1cccc(OCC(=O)Nc2cc(NC(=O)COc3cccc(C)c3C)cc(C(=O)O)c2)c1C	-27%	-6	14%	16%	60%
Cc1cc(/C=C2\SC(=Nc3ccc(F)cc3)NC2=O)c(C)n1-c1ccc(S(N)(=O)=O)cc1	0%	-84*	?	3.5µM*	35µM*
COc1ccc2oc(=O)c(-c3nc4ccc(C)cc4[nH]3)cc2c1	nt	60	10%	nt	24%
COc1ccc(CCNC(=O)c2cc3c(=O)n4cccc(C)c4nc3n(Cc3ccco3)c2=N)cc1OC	132%	-28	2%	11µM*	?
COC(=O)c1ccc(CSc2nc3scc(-c4cccs4)c3c(=O)[nH]2)o1	10µM*	22	-10%	19%	-1%
Cc1nc2c(-c3ccc(F)cc3)cnn2c(N)c1-c1ccc(F)cc1	-14%	-76*	10%	?	?
O=C(OCc1ccccc1)N1CCC2CC1c1cc(N3CCOCC3)ccc12 (centres undefined)	nt	14	nt	0.32µM*	3%
O=C1c2cccc(OCc3ccc(F)cc3)c2CCN1Cc1ccc(F)cc1	-23%	-82*	-13%	6.3µM*	?
Cc1cccc(C(=O)NNC(=O)c2ccco2)c1O	nt	20	nt	1%	18%
CN1C(=O)COCc2cc(-c3ccc(F)c(Cl)c3)ccc21	nt	52	nt	nt	nt
